We go through 40 molecules from PubChem BioAssay (Tox21).

SMILES strings stand for the structures. Records with an inconclusive call do not appear. Entries that show only a call come without a potency. Some compounds were tested as several samples or in several runs, with calls that do not always agree. Active and inactive are the calls of the source. Calls follow the shape of the dose curve; as a rule, active = well fitted cell-killing curve with a large enough effect in the repeat runs; inconclusive = weak or mixed curves, or effect the other way; inactive = flat fitted curve, though single readings scatter.
Potency is read from the fitted curve at half-maximal effect.

A short description of this experiment: Caspase-3/7 induction in HepG2 cells by small molecules, qHTS cell viability counter screen (AID 1346981). Also: nearly all actives have a fitted effect of over 30% in size. The note with it: CellTiter-Fluor fluorescence, 17 h; series mostly up to 92.4 µM; activity change, negative = cytotoxicity: at the top concentration. From the text:
U.S. Tox21 Program National Center for Advancing Translational Sciences [NCATS] NIH Chemical Genomics Center [NCGC] U.S. Environmental Protection Agency [EPA] National Institutes of Environmental Health Sciences [NIEHS] National Toxicology Program [NTP] U.S. Food and Drug Administration [FDA] Tox21 Assay Overview: Apoptosis is a process of programmed cell death and plays a central role in the development of multicellular organisms. It is a highly regulated process and induces cell death by activating caspases, which are the members of cysteine aspartic acid-specific protease (caspase) family. Caspases involved in apoptosis are classified by their mechanism of action as initiator caspases (caspase-2, -8, -9 and -10) and executioner caspases (caspase-3, -6, and -7). Inhibition of apoptosis results in number of cancers, autoimmune diseases, inflammatory diseases and viral infection. To identify small molecule compounds that induce apoptosis, a homogeneous, luminescent Caspase-Glo 3/7 assay was used. Wild type HepG2 cells were used to screen Tox21 libraries for identifying caspase-3/7 activity inducers. Also cytotoxicity of the compounds was tested in parallel by measuring the cell viability using CellTiter-Fluor assay system in the same wells.
Tox21 Assay Protocol Summary: HepG2 cells were dispensed at 2,000 per well in 5uL of culture medium into white solid bottom 1536-well plates (Corning Life Sciences, Corning, NY) using a Multidrop Combi (Thermo Scientific, Waltham, MA) dispenser. The assay plates were incubated at 37 C and 5% CO2 for 5hr, and then 23nL of compounds dissolved in DMSO and positive control were transferred using a Pintool station ([…], San Diego, CA). The assay plates were incubated at 37C and 5% CO2 for 17hr. For cytotoxicity read, after 16hr incubation at 37C, 1uL CellTiter-Fluor reagent (Promega Corporation, Madison, WI) was added to each well of the assay plates using Flying Reagent Dispenser (FRD, Aurora Discovery, San Diego, CA). After 1hr incubation at 37C and 5% CO2, the fluorescence signal was quantified using a ViewLux plate reader (PerkinElmer, Shelton, CT).
As to `CCCCCCCCCl`, the Potency result was “inactive”.
Consider `CC(C)C1(C)N=C(c2nc3ccccc3cc2C(=O)O)NC1=O` (stereo not given), for which the Potency entry is “inactive”.
Still for that read-out and setting: with `Cc1ccc(N)cc1Cl` the entry was “inactive”.
Still for that read-out and setting: with `C=C(C)CCl` the entry was “inactive”; with `CN=C=S`, “inactive”.
`COc1ccc2c3c1O[C@H]1[C@@H](O)C=C[C@H]4[C@@H](C2)N(C)CC[C@@]341`: the “activity change, negative = cytotoxicity” value was -14.8% (inactive).
As to `C1CN2CCN1CC2`, the Potency entry was “inactive”.
For the molecule `CCC[CH2][Sn]([Cl])([Cl])[Cl]`, the Potency entry is “inactive”.
On to `CC1C=[C-]C=C1.[C-]#[O+].[C-]#[O+].[C-]#[O+].[Mn]`, for which the Potency entry is “inactive”.
Consider `CN(C)CCO`, for which the Potency entry is “inactive”.
On the same count and under the same terms, as for `COC(=O)NC(=S)Nc1ccccc1NC(=S)NC(=O)OC`, the entry is “inactive”.
On the same count and under the same terms, with `OCCN(CCO)CCO` the entry was “inactive”; with `CC(C)OC(=O)Nc1ccccc1`, “inactive”; with `CC(C)(Cl)Cl`, “inactive”.
On the same count and under the same terms, with `O=C1CCCN1` the entry was “inactive”.
Turning to `CCOP(=S)(OCC)SCCSCC`, the Potency entry was “inactive”.
`CCCCCOC(=O)c1ccccc1C(=O)OCCCCC`: the Potency entry is “inactive”.
With `O=C(NC(=O)c1c(F)cccc1F)Nc1cc(Cl)c(OC(F)(F)C(F)C(F)(F)F)cc1Cl` (stereo not given), the Potency entry is “inactive”.
Consider `CC(C)N1C(=O)c2ccccc2NS1(=O)=O`, for which the Potency result is “inactive”.
On the same count and under the same terms, as for `COC(=O)c1ccccc1C(=O)OC`, the entry is “inactive”.
With `BrCCBr`, the Potency entry was “inactive”.
Same read-out and setting: with `O=[N+]([O-])c1ccccc1` the entry was “inactive”; with `CCOP(=S)(OCC)Oc1cnc2ccccc2n1`, “inactive”; with `O=c1[nH]c2ccccc2c(=O)o1`, “inactive”.
Consider `CC(=O)C=C(C)C`, for which the Potency entry was “inactive”.
For `CCc1cccc(C)c1N(C(=O)CCl)C(C)COC` (stereo not given), the Potency result was “inactive”.
`CC(C#N)CCC#N` (stereo not given): the “activity change, negative = cytotoxicity” value is -0.92% (inactive).
As for `Clc1ccc(Cl)cc1`, the Potency was 4.32 µM (active) and inactive.
`Nc1ccc(Oc2ccc(N)cc2)cc1`: the Potency result is “inactive”.
The same measure, in the same setting: as for `O=S(=O)(c1ccc(Cl)cc1)c1cc(Cl)c(Cl)cc1Cl`, the entry is “inactive”; as for `O=C(O)c1ccccn1`, “inactive”.
`NCC(O)c1ccc(O)cc1` (stereo not given): the Potency entry is “inactive”.
`CCNc1nc(NC(C)C)nc(SC)n1`: the Potency entry is “inactive”.
The same measure, in the same setting: as for `CCCCOC(=O)c1ccccc1C(=O)OCCCC`, the entry is “inactive”.
Consider `C#CCN(C)[C@H](C)Cc1ccccc1`, for which the Potency entry was “inactive”.
For the molecule `O=[N+]([O-])c1ccc([As](=O)(O)O)cc1`, the Potency result was “inactive”.
On to `CCC(C)(CC)c1cc(NC(=O)c2c(OC)cccc2OC)on1`, for which the “activity change, negative = cytotoxicity” value was -2.06% (inactive).
As to `CC(C)NC(=O)N1CC(=O)N(c2cc(Cl)cc(Cl)c2)C1=O`, the “activity change, negative = cytotoxicity” value is 8.55% (inactive).
For `CN1C(=O)CN=C(c2ccccc2)c2cc(Cl)ccc21`, the Potency entry was “inactive”.
The same measure, in the same setting: as for `CCCCN(CC)C(=O)SCCC`, the entry is “inactive”.
